# Data from the supplement of paper PMC8728848.
# This excerpt belongs to a sample that is enriched for the strongest signals.
# B1: Vd2LysM (Verticillium dahliae) (protein)
# chain: YRRTCSHTGKGEGWYIIRRGDNFNAVAADFCTSTNVLTEWNHISTITDNMVNTKIKVPCRWNAGKQRDCLKDQKSSNGWYHIVSGDELKDIAYDFCTTSGSLAGMNGISNPDYIKANTDIVVPCSWN
# What was measured:
# Assay in all cases: glycan array binding signal (z-score within array); higher = stronger binding
# Conditions in all cases: glycan notation: IUPAC condensed, linker removed
# [1] = molecular target: Fuc(a1-2)Gal(b1-3)GalNAc(a1-3)[Fuc(a1-2)]Gal(b1-4)Glc
# Procedure, shortened: (§1)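 Glycan array binding is given as a within-array Z-score, which can be read as non-binding when negative. The arrays, 3228 of them, came from the Consortium for Functional Glycomics database and were retained only where the protein sequence was available. Z-scores were averaged across arrays of the same protein sequence at different concentrations or buffers and across linkers.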
# [2] = molecular target: Fuc(a1-2)Gal(b1-3)GlcNAc
# Procedure, shortened: as §1
# [3] = molecular target: Fuc(a1-2)Gal(b1-3)GlcNAc(b1-3)GalNAc
# Procedure, shortened: as §1
# [4] = molecular target: Fuc(a1-2)Gal(b1-4)GlcNAc(b1-3)Gal(b1-4)GlcNAc
# Procedure, shortened: as §1
# [5] = molecular target: Fuc(a1-2)Gal(b1-4)[Fuc(a1-3)]GlcNAc(b1-2)[Fuc(a1-2)Gal(b1-4)[Fuc(a1-3)]GlcNAc(b1-4)]Man(a1-3)[Fuc(a1-2)Gal(b1-4)[Fuc(a1-3)]GlcNAc(b1-2)Man(a1-6)]Man(b1-4)GlcNAc(b1-4)GlcNAc
# Procedure, shortened: as §1
# [6] = molecular target: Fuc(a1-2)[Gal(a1-3)]Gal(b1-4)GlcNAc(b1-2)Man(a1-3)[Fuc(a1-2)[Gal(a1-3)]Gal(b1-4)GlcNAc(b1-2)Man(a1-6)]Man(b1-4)GlcNAc(b1-4)GlcNAc
# Procedure, shortened: as §1
# [7] = molecular target: Fuc(a1-2)[GalNAc(a1-3)]Gal(b1-4)[Fuc(a1-3)]GlcNAc(b1-3)GalNAc
# Procedure, shortened: as §1
# [8] = molecular target: Fuc(a1-3)[Gal3S(b1-4)]GlcNAc
# Procedure, shortened: as §1
# [9] = molecular target: Gal(a1-3)Gal(b1-3)GlcNAc(b1-2)Man
# Procedure, shortened: as §1
# [10] = molecular target: Gal(a1-3)Gal(b1-4)GlcNAc
# Procedure, shortened: as §1
# [11] = molecular target: Gal(a1-3)Gal(b1-4)GlcNAc(b1-2)Man(a1-3)[Gal(a1-3)Gal(b1-4)GlcNAc(b1-2)Man(a1-6)]Man(b1-4)GlcNAc(b1-4)GlcNAc
# Procedure, shortened: as §1
# [12] = molecular target: Gal(b1-3)GlcNAc
# Procedure, shortened: as §1
# [13] = molecular target: Gal(b1-3)GlcNAc(b1-3)Gal(b1-3)GlcNAc
# Procedure, shortened: as §1
# [14] = molecular target: Gal(b1-3)GlcNAc(b1-3)Gal(b1-4)GlcNAc(b1-2)Man(a1-3)[Gal(b1-3)GlcNAc(b1-3)Gal(b1-4)GlcNAc(b1-2)Man(a1-6)]Man(b1-4)GlcNAc(b1-4)GlcNAc
# Procedure, shortened: as §1
# [15] = molecular target: Gal(b1-3)GlcNAc(b1-3)Gal(b1-4)GlcNAc(b1-2)[Gal(b1-3)GlcNAc(b1-3)Gal(b1-4)GlcNAc(b1-6)]Man(a1-6)[Gal(b1-3)GlcNAc(b1-3)Gal(b1-4)GlcNAc(b1-2)Man(a1-3)]Man(b1-4)GlcNAc(b1-4)[Fuc(a1-6)]GlcNAc
# Procedure, shortened: as §1
# [16] = molecular target: Gal(b1-3)GlcNAc(b1-3)Gal(b1-4)GlcNAc(b1-3)Gal(b1-4)GlcNAc(b1-2)[Gal(b1-3)GlcNAc(b1-3)Gal(b1-4)GlcNAc(b1-3)Gal(b1-4)GlcNAc(b1-6)]Man(a1-6)[Gal(b1-3)GlcNAc(b1-3)Gal(b1-4)GlcNAc(b1-3)Gal(b1-4)GlcNAc(b1-2)Man(a1-3)]Man(b1-4)GlcNAc(b1-4)[Fuc(a1-6)]GlcNAc
# Procedure, shortened: as §1
# [17] = molecular target: Gal(b1-3)[Fuc(a1-4)]GlcNAc(b1-2)Man(a1-3)[Gal(b1-3)[Fuc(a1-4)]GlcNAc(b1-2)Man(a1-6)]Man(b1-4)GlcNAc(b1-4)[Fuc(a1-6)]GlcNAc
# Procedure, shortened: as §1
# [18] = molecular target: Gal(b1-4)Glc
# Procedure, shortened: as §1
# [19] = molecular target: Gal(b1-4)GlcNAc(b1-2)Man(a1-3)[Gal(b1-4)GlcNAc(b1-2)Man(a1-6)]Man(b1-4)GlcNAc(b1-4)GlcNAc
# Procedure, shortened: as §1
# [20] = molecular target: Gal(b1-4)GlcNAc(b1-3)Gal(b1-3)GalNAc
# Procedure, shortened: as §1
# [21] = molecular target: Gal(b1-4)GlcNAc(b1-3)Gal(b1-4)GlcNAc(b1-2)[Gal(b1-4)GlcNAc(b1-3)Gal(b1-4)GlcNAc(b1-6)]Man(a1-6)[Gal(b1-4)GlcNAc(b1-3)Gal(b1-4)GlcNAc(b1-2)Man(a1-3)]Man(b1-4)GlcNAc(b1-4)[Fuc(a1-6)]GlcNAc
# Procedure, shortened: as §1
# [22] = molecular target: Gal3S(b1-3)GalNAc
# Procedure, shortened: as §1
# [23] = molecular target: GalNAc(a1-3)GalNAc(b1-3)Gal(a1-4)Gal(b1-4)GlcNAc
# Procedure, shortened: as §1
# [24] = molecular target: Glc(b1-6)Glc
# Procedure, shortened: as §1
# [25] = molecular target: GlcNAc(b1-2)[GlcNAc(b1-4)]Man(a1-3)[GlcNAc(b1-4)][GlcNAc(b1-2)Man(a1-6)]Man(b1-4)GlcNAc(b1-4)GlcNAc
# Procedure, shortened: as §1
# [26] = molecular target: GlcNAc(b1-2)[GlcNAc(b1-4)]Man(a1-3)[GlcNAc(b1-4)][GlcNAc(b1-2)[GlcNAc(b1-6)]Man(a1-6)]Man(b1-4)GlcNAc(b1-4)[Fuc(a1-6)]GlcNAc
# Procedure, shortened: as §1
# [27] = molecular target: GlcNAc(b1-3)Gal(b1-4)GlcNAc(b1-2)[GlcNAc(b1-3)Gal(b1-4)GlcNAc(b1-6)]Man(a1-6)[GlcNAc(b1-3)Gal(b1-4)GlcNAc(b1-2)Man(a1-3)]Man(b1-4)GlcNAc(b1-4)GlcNAc
# Procedure, shortened: as §1
# [28] = molecular target: GlcNAc(b1-3)Gal(b1-4)GlcNAc(b1-3)GalNAc
# Procedure, shortened: as §1
# [29] = molecular target: GlcNAc(b1-4)Gal(b1-4)GlcNAc
# Procedure, shortened: as §1
# [30] = molecular target: GlcNAc(b1-4)GlcNAc(b1-4)GlcNAc(b1-4)GlcNAc(b1-4)GlcNAc
# Procedure, shortened: as §1
# [31] = molecular target: GlcNAc(b1-4)GlcNAc(b1-4)GlcNAc(b1-4)GlcNAc(b1-4)GlcNAc(b1-4)GlcNAc
# Procedure, shortened: as §1
# [32] = molecular target: Kdn(a2-3)Gal(b1-3)GalNAc
# Procedure, shortened: as §1
# [33] = molecular target: Man(a1-2)Man(a1-3)[Man(a1-2)Man(a1-6)]Man(a1-6)[Man(a1-2)Man(a1-2)Man(a1-3)]Man(b1-4)GlcNAc(b1-4)GlcNAc
# Procedure, shortened: as §1
# [34] = molecular target: MurNAc(b1-4)GlcNAc
# Procedure, shortened: as §1
# [35] = molecular target: Neu5Ac(a2-3)Gal(b1-4)Glc
# Procedure, shortened: as §1
# [36] = molecular target: Neu5Ac(a2-3)Gal(b1-4)GlcNAc(b1-2)Man
# Procedure, shortened: as §1
# [37] = molecular target: Neu5Ac(a2-3)Gal(b1-4)GlcNAc(b1-2)Man(a1-3)[Neu5Ac(a2-3)Gal(b1-4)GlcNAc(b1-2)Man(a1-6)]Man(b1-4)GlcNAc(b1-4)[Fuc(a1-6)]GlcNAc
# Procedure, shortened: as §1
# [38] = molecular target: Neu5Ac(a2-3)Gal(b1-4)GlcNAc(b1-3)Gal
# Procedure, shortened: as §1
# [39] = molecular target: Neu5Ac(a2-3)Gal(b1-4)GlcNAc(b1-3)Gal(b1-4)GlcNAc(b1-3)Gal(b1-4)GlcNAc(b1-2)Man(a1-3)[Neu5Ac(a2-3)Gal(b1-4)GlcNAc(b1-3)Gal(b1-4)GlcNAc(b1-3)Gal(b1-4)GlcNAc(b1-2)Man(a1-6)]GalNAc
# Procedure, shortened: as §1
# [40] = molecular target: Neu5Ac(a2-3)Gal(b1-4)GlcNAc(b1-3)Gal(b1-4)[Fuc(a1-3)]GlcNAc
# Procedure, shortened: as §1
# [41] = molecular target: Neu5Ac(a2-3)Gal(b1-4)[Fuc(a1-3)]GlcNAc(b1-3)Gal(b1-4)GlcNAc
# Procedure, shortened: as §1
# [42] = molecular target: Neu5Ac(a2-3)GalNAc
# Procedure, shortened: as §1
# [43] = molecular target: Neu5Ac(a2-6)Gal(b1-4)GlcNAc(b1-2)Man(a1-3)[GlcNAc(b1-4)][Neu5Ac(a2-6)Gal(b1-4)GlcNAc(b1-2)Man(a1-6)]Man(b1-4)GlcNAc(b1-4)GlcNAc
# Procedure, shortened: as §1
# [44] = molecular target: Neu5Ac(a2-6)Gal(b1-4)GlcNAc(b1-2)Man(a1-3)[Man(a1-6)]Man(b1-4)GlcNAc(b1-4)GlcNAc
# Procedure, shortened: as §1
# [45] = molecular target: Neu5Ac(a2-6)GlcNAc(b1-4)GlcNAc
# Procedure, shortened: as §1
# [46] = molecular target: Neu5Ac(a2-8)Neu5Ac(a2-3)[Gal(b1-3)GalNAc(b1-4)]Gal(b1-4)Glc
# Procedure, shortened: as §1
# [47] = molecular target: Neu5Ac(a2-8)Neu5Ac(a2-8)Neu5Ac(a2-8)Neu5Ac(a2-3)[GalNAc(b1-4)]Gal(b1-4)Glc
# Procedure, shortened: as §1
# [48] = molecular target: Neu5Ac(b2-6)Gal(b1-4)GlcNAc
# Procedure, shortened: as §1
# [49] = molecular target: Neu5Gc(a2-6)Gal(b1-4)GlcNAc
# Procedure, shortened: as §1
# [50] = molecular target: Neu5Gc(a2-8)Neu5Gc(a2-3)Gal(b1-4)GlcNAc
# Procedure, shortened: as §1
# [51] = molecular target: Neu5Gc(a2-8)Neu5Gc(a2-3)Gal(b1-4)GlcNAc(b1-3)Gal(b1-4)GlcNAc
# Procedure, shortened: as §1
binder,measurement,setting,value
B1,glycan array binding signal (z-score),[1],2.91
same,glycan array binding signal (z-score),[2],0.299
same,glycan array binding signal (z-score),[3],-0.965
same,glycan array binding signal (z-score),[4],0.247
same,glycan array binding signal (z-score),[5],0.533
same,glycan array binding signal (z-score),[6],-0.126
same,glycan array binding signal (z-score),[7],-0.592
same,glycan array binding signal (z-score),[8],0.699
same,glycan array binding signal (z-score),[9],0.43
same,glycan array binding signal (z-score),[10],-0.365
same,glycan array binding signal (z-score),[11],-1.06
same,glycan array binding signal (z-score),[12],-0.257
same,glycan array binding signal (z-score),[13],0.452
same,glycan array binding signal (z-score),[14],0.151
same,glycan array binding signal (z-score),[15],6.69
same,glycan array binding signal (z-score),[16],2.23
same,glycan array binding signal (z-score),[17],-0.543
same,glycan array binding signal (z-score),[18],0.73
same,glycan array binding signal (z-score),[19],-0.349
same,glycan array binding signal (z-score),[20],0.984
same,glycan array binding signal (z-score),[21],2.2
same,glycan array binding signal (z-score),[22],-0.656
same,glycan array binding signal (z-score),[23],-0.212
same,glycan array binding signal (z-score),[24],-1.15
same,glycan array binding signal (z-score),[25],2.82
same,glycan array binding signal (z-score),[26],3.56
same,glycan array binding signal (z-score),[27],0.741
same,glycan array binding signal (z-score),[28],-1.11
same,glycan array binding signal (z-score),[29],-1.44
same,glycan array binding signal (z-score),[30],8.56
same,glycan array binding signal (z-score),[31],4.42
same,glycan array binding signal (z-score),[32],1.25
same,glycan array binding signal (z-score),[33],2.21
same,glycan array binding signal (z-score),[34],-0.26
same,glycan array binding signal (z-score),[35],0.49
same,glycan array binding signal (z-score),[36],-0.481
same,glycan array binding signal (z-score),[37],1.14
same,glycan array binding signal (z-score),[38],-0.599
same,glycan array binding signal (z-score),[39],2.35
same,glycan array binding signal (z-score),[40],-0.732
same,glycan array binding signal (z-score),[41],-0.125
same,glycan array binding signal (z-score),[42],0.096
same,glycan array binding signal (z-score),[43],-0.761
same,glycan array binding signal (z-score),[44],-0.322
same,glycan array binding signal (z-score),[45],0.619
same,glycan array binding signal (z-score),[46],0.198
same,glycan array binding signal (z-score),[47],1.71
same,glycan array binding signal (z-score),[48],0.512
same,glycan array binding signal (z-score),[49],0.437
same,glycan array binding signal (z-score),[50],2.17
same,glycan array binding signal (z-score),[51],0.317
